“And” between values parts separate entries of the source, which are not always exact repeats. Equal values may be shown once. Compounds without any hit were thinned out: in the full panel of roughly 83,000, 20% have a hit.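 Negative percent growth values reflect cell death: -40 means 40% of the cells present at the start died, and -100 means all died.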 The source made the active and inactive calls.

In this experiment the test system is HL-60(TB) leukemia. Put plainly: NCI-60 one-dose screen, 48 h (100 = growth as untreated, 0 = no growth, -100 = all killed). The settings on record: 10 µM unless noted. The procedure:
Growth inhibition of the HL-60(TB) human tumor cell line is measured as a screen for anti-cancer activity. Cells are grown in 96 well plates and exposed to the test compound for 48 hours. Compounds are tested at a single concentration, which is 10^-5 M for most compounds. The reported endpoint is percent growth (GI% or GIPRCNT), where numbers from 0 - 100% represent growth inhibition, and numbers from -100% - 0 represent cell death. For example, a value of 40 represents 60% growth inhibition. A value of 0 means no net growth occurred over the course of the experiment. A value of -40 indicates 40% of cells at the beginning of the experiment died by the end of the experiment. A value of -100 means all cells are dead at the end of the experiment.
NCI-60 Human Tumor Cell Lines Screen was performed using the standard one-dose NCI protocol, which is described in more detail at https://dtp.cancer.gov/discovery_development/nci-60/default.htm.
Compounds with GIPRCNT values below 10 were considered active. Activity score was based on GIPRCNT using the following formula: […]
Score is 0 for GIPRCNT values of 100 or above, 50 for GIPRCNT values of 0, and 100 for GIPRCNT values of -100.
As for `O=C1c2ccccc2C(=O)N1N1CC1c1ccccc1` (stereo not given), the growth was 102% (inactive). As to `CCCCCCCCCCCCCCCC[N+](C)(C)C`, the growth is -66.6% (active) and -38.9% (active). For `O=S(=O)(F)c1cccc(Cl)c1C[P+](c1ccccc1)(c1ccccc1)c1ccccc1`, the growth is 98.9% (inactive). In the case of `CC[C@@H](C)C(=O)O[C@H]1[C@H](O)[C@H]2[C@@H](CN3C[C@@H](C)CC[C@H]3[C@@]2(C)O)[C@@H]2C[C@]34O[C@]5(O)[C@@H](OC(=O)[C@@](C)(O)CC)CC[C@@]3(C)[C@@H]5[C@@H](OC(C)=O)[C@@H](OC(C)=O)[C@H]4[C@@]21O` it was 92.4% (inactive).

With `[N-]=[N+]=CC(=O)CCC(=O)C=[N+]=[N-]`, the growth was 76.4% (inactive). As to `C[C@]12CC[C@H]3[C@@H](C[C@@H]4SC(Nc5ccccc5)=N[C@@]45C/C(=N/O)CC[C@]35C)[C@@H]1CCC2=O`, the growth is 70.1% (inactive).

For the molecule `C/C(=C\c1ccn(-c2ccc(N)c(C(F)(F)F)c2)n1)[C@@H]1C[C@@H]2O[C@]2(C)CCC[C@H](C)[C@H](O)[C@@H](C)C(=O)C(C)(C)[C@@H](O)CC(=O)O1`, the growth is 7.41% (active). Take `CC[C@H](C)[C@H](NC(=O)[C@H]1CCCCN1C)C(=O)N(C)[C@H](C[C@@H](OC(C)=O)c1nc(C(=O)NC23C4C5C2C2C3C4C52C(=O)OC)cs1)C(C)C` (stereo not given in full): the growth was -32.8% (active).

For `O=C1NC(=O)C(=Cc2ccccc2)C(=O)N1`, the growth is 68.3% (inactive) and 105% (inactive). To `CCCCS(=O)(=O)Cl` belongs 105% (inactive); to `COc1ccc2c(c1)c(-c1nc(-c3c[nH]c4ncccc34)cs1)cn2CCCCN1CCOCC1`, 7.66% (active). To `N#CC(C#N)=Cc1cccc(F)c1` belongs 97.2% (inactive).

Take `Clc1ccc(COC(Cn2ccnc2)c2ccc(Cl)cc2Cl)c(Cl)c1` (stereo not given): the growth is -0.421% (active) and 18.6% (inactive). As to `COc1cc2c(cc1OC)[C@@H]1C(=O)c3ccc4c(c3O[C@@H]1CO2)C[C@H](C(C)C)O4`, the growth is 19% (inactive).

Regarding `NC(N)=NC(N)=Nc1ccc(Cl)cc1`, the growth is 48.4% (inactive).

As to `CCC1(NC(=O)c2cc(F)c(F)c(F)c2F)C(=O)NC(=O)N(C(C)C)C1=O` (stereo not given), the growth is -22.6% (active). To `O=S1(=O)OCCO1` belongs 98.6% (inactive); to `CC[C@H](C)[C@H](NC(=O)C12CC(NC)(C1)C2)C(=O)N(C)[C@H](C[C@@H](OC(C)=O)c1nc(C(=O)N[C@@H](Cc2ccccc2)C[C@H](C)C(=O)OC)cs1)C(C)C`, -32.5% (active).

Regarding `O=[N+]([O-])c1cc(Cl)c(Cl)cc1Cl`, the growth is 114% (inactive). As to `NC(=O)Oc1cc(OC(N)=O)cc(N(CCCl)CCCl)c1`, the growth was 15.1% (inactive). To `Cc1ccccc1-n1c(/C=C\c2ccccn2)nc2ccccc2c1=O` belongs 19.9% (inactive); to `O=C(O)c1ccccc1N(CCO)CCCl`, 53.8% (inactive). On to `CC(=O)OC1CC2(O)C(CCC3(C)C(c4ccc(=O)oc4)CCC32O)C2(C)CCC(OC3OC(CO)C(O)C(O)C3O)C=C12` (stereo not given), for which the growth is -46.1% (active). To `CCCCCCCCCCCCCCCCCCn1cc[n+](C)c1` belongs 3.76% (active) and 2.22% (active). To `CC1=C([Te]c2ccccc2)C(=O)c2ccccc2C1=O` belongs 12.7% (inactive); to `CC[C@H](C)[C@H](NC(=O)[C@H]1CCCCN1C)C(=O)N(C)[C@H](C[C@@H](OC(C)=O)c1nc(C(=O)N[C@@H](Cc2ccccc2)C[C@H](C)C(=O)O)cs1)C(C)C`, -29.8% (active).

In the case of `COC(=O)C1=CO[C@@H](C)[C@@H]2CN3CCc4c([nH]c5cc(OC)ccc45)[C@@H]3C[C@H]12`, the growth is 87.1% (inactive).

With `CCOC(=O)P(=O)(OCC)OCC`, the growth was 113% (inactive). As for `COC12CC3(C)C(C4=CC(=O)OC4)CCC3(O)C3CCC4=CC(=O)CCC4(CO1)C32` (stereo not given), the growth is 123% (inactive). To `CCN(CC)CCn1c(=O)n(C)c2ccccc21` belongs 107% (inactive); to `CCOP(=O)(NC)OCC`, 73.9% (inactive); to `COC(=O)C1=CCCN(C)C1`, 108% (inactive) and 122% (inactive). In the case of `CCOC(=O)c1cncn1C(C)c1ccccc1` (stereo not given) it was 104% (inactive). To `N[C@@H](CCC(=O)CCl)C(=O)O` belongs 101% [20 µM] (inactive); to `O=CC1(c2ccccc2)CCN(Cc2ccccc2)CC1`, 97.8% (inactive); to `CO/N=C1\CC[C@]2(C)[C@H]3CC[C@]4(C)C(=O)CC[C@H]4[C@@H]3C[C@@H]3SC(N)=N[C@@]32C1`, 91.9% (inactive). As for `Cc1cc(NC(=O)NCCCOc2ccc(N3C(N)=NC(N)=NC3(C)C)cc2Cl)ccc1S(=O)(=O)F`, the growth was 29.1% (inactive). In the case of `c1ccc2nc(-c3ccc4ccccc4n3)ccc2c1` it was 101% (inactive). In the case of `O=S(=O)(c1ccc(O)cc1)c1ccccc1O` it was 106% (inactive); in that of `CC/C(=C(\c1ccc(OCCN2CCOCC2)cc1)c1ccc(OC(=O)Cc2ccccc2)cc1)c1ccc(Cl)cc1`, 95.5% (inactive).

The values are drawn from PubChem BioAssay (NCI).
